Source: PubChem BioAssay AID504715 (Sanford-Burnham Center for Chemical Genomics, 2011)
This is one part of the list. A number with no mark means an inactive call.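 The calls were made as follows: active = compounds giving 40% or more inhibition at 20 µM in any one of the three replicates; inactive = the rest.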

Biological target: Uracil-DNA glycosylase (Escherichia coli (strain K12)) (UniProt P12295)
Assay: uracil-DNA glycosylase inhibition, oligo cleavage readout – biochemical, single concentration, fluorescence, FAM/TAMRA oligo, counter-screen for APOBEC3G inhibitor project, confirmation (AID 504715);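 also: plate controls were DMSO wells with UDG and oligo for no effect and DMSO wells lacking both for full effect; inhibitors lower the FAM signal released by uracil excision and alkaline cleavage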
Settings: UDG counterscreen, at 20 µM, active compounds read high

Sequence of Uracil-DNA glycosylase (Escherichia coli (strain K12)) (P12295 whole entry, looked up): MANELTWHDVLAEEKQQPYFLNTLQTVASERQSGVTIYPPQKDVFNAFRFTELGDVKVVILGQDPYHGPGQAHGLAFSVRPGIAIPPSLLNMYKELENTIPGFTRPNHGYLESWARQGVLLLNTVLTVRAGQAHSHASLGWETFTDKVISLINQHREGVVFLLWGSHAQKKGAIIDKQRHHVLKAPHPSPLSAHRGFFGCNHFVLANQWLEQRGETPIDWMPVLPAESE

COC(=O)N(c1ccc(OC)cc1)P1(=S)OCCC(C)O1 (stereo unspecified)
inhibition: -3.68%
